Here are results for one sequence from paper PMC7862700, “An all-to-all approach to the identification of sequence-specific readers for epigenetic DNA modifications on cytosine”.

Holding throughout (test): DAPPL (digital affinity profiling via proximity ligation, sequencing); 10 mM Tris-HCl pH 7.5, 50 mM NaCl, 1 mM DTT, 4% glycerol, room temperature, 30 min; GST-TFs on glutathione beads, 16-mer random dsDNA library, 0.1% formaldehyde crosslink after washing; high values mean tight binding
One assay concerns the target T1, FLI1 (Homo sapiens, UniProt Q01543 1-452).
T1 sequence: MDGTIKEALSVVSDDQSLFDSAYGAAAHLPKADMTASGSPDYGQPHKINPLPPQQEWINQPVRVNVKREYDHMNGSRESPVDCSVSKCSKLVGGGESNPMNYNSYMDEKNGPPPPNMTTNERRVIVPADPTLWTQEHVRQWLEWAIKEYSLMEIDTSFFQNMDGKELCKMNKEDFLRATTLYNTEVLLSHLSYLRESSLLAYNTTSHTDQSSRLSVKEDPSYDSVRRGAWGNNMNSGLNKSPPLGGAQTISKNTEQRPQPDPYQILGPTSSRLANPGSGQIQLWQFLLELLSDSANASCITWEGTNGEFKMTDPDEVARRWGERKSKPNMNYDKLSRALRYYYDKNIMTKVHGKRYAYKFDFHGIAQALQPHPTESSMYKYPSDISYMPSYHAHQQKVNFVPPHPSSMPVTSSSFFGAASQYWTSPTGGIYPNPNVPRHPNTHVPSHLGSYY
The settings on record: protein: recombinant; tags: N-terminal GST; dsDNA, one strand shown. In outline:
(§1)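 Sequencing on an Illumina NextSeq500 followed washing, crosslinking with 0.1% formaldehyde, proximity ligation (BsaI/T4 ligase, 1 h, 37 °C) and PCR amplification of pools that had been incubated for 30 min at room temperature with 200 nmole of a random double-stranded 16-mer DNA library in Tris/NaCl/DTT/glycerol buffer. Each pool held DNA-barcoded human transcription factors, expressed in yeast as GST fusions and captured on glutathione beads, plus a tag-only sample. Binding signal is a hexamer's read frequency for a factor divided by its frequency in the tag-only sample.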

A further assay addresses T2, ELK1 (Homo sapiens, UniProt P19419 1-428).
T2 sequence: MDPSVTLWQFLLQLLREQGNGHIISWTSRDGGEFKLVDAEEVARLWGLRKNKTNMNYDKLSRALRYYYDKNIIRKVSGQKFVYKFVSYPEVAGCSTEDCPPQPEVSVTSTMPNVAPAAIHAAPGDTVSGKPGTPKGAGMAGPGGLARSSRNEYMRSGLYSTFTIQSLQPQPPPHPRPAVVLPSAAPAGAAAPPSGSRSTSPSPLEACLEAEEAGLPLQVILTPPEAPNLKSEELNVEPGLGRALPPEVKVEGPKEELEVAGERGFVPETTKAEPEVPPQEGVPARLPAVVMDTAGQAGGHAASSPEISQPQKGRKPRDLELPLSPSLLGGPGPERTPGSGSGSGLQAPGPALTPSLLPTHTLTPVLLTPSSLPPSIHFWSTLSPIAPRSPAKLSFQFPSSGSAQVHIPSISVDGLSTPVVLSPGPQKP
The settings on record: protein: recombinant; tags: N-terminal GST; dsDNA, one strand shown. A digest of the protocol:
as §1

The target of another assay is T3, GABPA (Homo sapiens, UniProt Q06546 1-454).
T3 sequence: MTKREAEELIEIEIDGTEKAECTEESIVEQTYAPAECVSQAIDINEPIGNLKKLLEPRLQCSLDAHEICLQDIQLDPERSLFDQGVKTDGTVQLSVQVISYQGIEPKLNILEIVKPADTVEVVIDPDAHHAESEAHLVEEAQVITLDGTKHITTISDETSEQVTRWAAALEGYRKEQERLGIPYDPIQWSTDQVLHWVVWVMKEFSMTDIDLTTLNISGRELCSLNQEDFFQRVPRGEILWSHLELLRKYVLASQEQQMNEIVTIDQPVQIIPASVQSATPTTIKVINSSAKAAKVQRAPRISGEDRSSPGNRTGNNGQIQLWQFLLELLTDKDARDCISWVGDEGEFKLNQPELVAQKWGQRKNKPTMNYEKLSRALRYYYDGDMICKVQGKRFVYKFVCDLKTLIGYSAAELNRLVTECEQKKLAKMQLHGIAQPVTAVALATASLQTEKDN
The settings on record: protein: recombinant; tags: N-terminal GST; dsDNA, one strand shown. In outline:
as §1

In a further assay the target is T4, ERG (Homo sapiens, UniProt P11308 1-479).
T4 sequence: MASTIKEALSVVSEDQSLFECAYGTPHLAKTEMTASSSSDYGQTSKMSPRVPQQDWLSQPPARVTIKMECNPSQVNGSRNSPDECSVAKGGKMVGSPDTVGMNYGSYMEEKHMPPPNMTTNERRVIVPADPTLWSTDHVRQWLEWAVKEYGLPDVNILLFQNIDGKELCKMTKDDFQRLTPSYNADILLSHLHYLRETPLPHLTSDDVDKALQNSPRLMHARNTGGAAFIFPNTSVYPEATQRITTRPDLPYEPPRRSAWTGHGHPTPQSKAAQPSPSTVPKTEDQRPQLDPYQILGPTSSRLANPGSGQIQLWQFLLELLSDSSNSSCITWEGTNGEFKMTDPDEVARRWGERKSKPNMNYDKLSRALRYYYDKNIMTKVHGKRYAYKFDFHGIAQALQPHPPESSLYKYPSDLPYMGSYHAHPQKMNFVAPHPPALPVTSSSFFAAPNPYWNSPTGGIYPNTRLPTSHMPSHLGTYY
The settings on record: protein: recombinant; tags: N-terminal GST; dsDNA, one strand shown. A digest of the protocol:
as §1

For the next assay, the target named is ELF1 (Homo sapiens, UniProt P32519 1-619). The settings on record: protein: recombinant; tags: N-terminal GST; dsDNA, one strand shown. In outline:
as §1

Another assay has as its target T5, EHF (Homo sapiens, UniProt Q9NZC4 1-300).
T5 sequence: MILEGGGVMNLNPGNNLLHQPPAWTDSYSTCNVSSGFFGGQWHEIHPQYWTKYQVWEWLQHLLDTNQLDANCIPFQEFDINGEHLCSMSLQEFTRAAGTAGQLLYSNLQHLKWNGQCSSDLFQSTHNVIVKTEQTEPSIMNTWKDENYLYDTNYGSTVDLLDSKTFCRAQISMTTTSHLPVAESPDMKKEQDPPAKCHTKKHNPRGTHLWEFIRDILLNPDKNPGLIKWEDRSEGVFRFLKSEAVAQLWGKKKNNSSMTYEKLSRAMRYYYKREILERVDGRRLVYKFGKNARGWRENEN
The settings on record: protein: recombinant; tags: N-terminal GST; dsDNA, one strand shown. A digest of the protocol: as §1

For the next assay, the target named is SPI1 (Homo sapiens, UniProt P17947 1-270). The settings on record: protein: recombinant; tags: N-terminal GST; dsDNA, one strand shown. A digest of the protocol: as §1
The target in the next assay is SPIB (Homo sapiens, UniProt Q01892 1-262). The settings on record: protein: recombinant; tags: N-terminal GST; dsDNA, one strand shown. A digest of the protocol: as §1
The target of another assay is ETV5 (Homo sapiens, UniProt P41161 1-510). The settings on record: protein: recombinant; tags: N-terminal GST; dsDNA, one strand shown. In outline:
as §1

The next assay has as its target HSF1 (Homo sapiens, UniProt Q00613 1-529). The settings on record: protein: recombinant; tags: N-terminal GST; chain copies: 3; dsDNA, one strand shown. In outline:
as §1

Another assay concerns the target T6, SPIC (Homo sapiens, UniProt Q8N5J4 1-248).
T6 sequence: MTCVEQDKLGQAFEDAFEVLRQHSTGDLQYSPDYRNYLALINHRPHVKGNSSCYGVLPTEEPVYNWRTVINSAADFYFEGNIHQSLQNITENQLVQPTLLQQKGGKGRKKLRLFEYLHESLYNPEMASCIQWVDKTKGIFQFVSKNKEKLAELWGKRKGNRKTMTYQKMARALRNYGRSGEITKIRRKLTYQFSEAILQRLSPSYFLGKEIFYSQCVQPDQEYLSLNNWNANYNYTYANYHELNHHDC
The settings on record: protein: recombinant; tags: N-terminal GST; dsDNA, one strand shown. A digest of the protocol:
as §1

The next assay has as its target ELF4 (Homo sapiens, UniProt Q99607 1-663). The settings on record: protein: recombinant; tags: N-terminal GST; dsDNA, one strand shown. In outline:
as §1

Another assay addresses T7, ELK4 (Homo sapiens, UniProt P28324-2 1-405).
T7 sequence: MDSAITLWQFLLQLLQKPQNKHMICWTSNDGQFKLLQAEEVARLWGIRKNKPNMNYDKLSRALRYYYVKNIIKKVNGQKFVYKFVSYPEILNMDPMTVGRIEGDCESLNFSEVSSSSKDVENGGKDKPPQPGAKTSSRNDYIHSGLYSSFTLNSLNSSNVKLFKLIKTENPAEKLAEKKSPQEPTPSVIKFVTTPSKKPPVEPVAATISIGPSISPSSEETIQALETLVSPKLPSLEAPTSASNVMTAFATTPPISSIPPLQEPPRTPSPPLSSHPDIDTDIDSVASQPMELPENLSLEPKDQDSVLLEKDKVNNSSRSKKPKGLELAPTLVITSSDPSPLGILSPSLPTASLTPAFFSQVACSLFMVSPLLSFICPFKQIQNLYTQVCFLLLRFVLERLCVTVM
The settings on record: protein: recombinant; tags: N-terminal GST; dsDNA, one strand shown. In outline:
as §1

A further assay concerns the target T8, ETV2 (Homo sapiens, UniProt O00321 1-342).
T8 sequence: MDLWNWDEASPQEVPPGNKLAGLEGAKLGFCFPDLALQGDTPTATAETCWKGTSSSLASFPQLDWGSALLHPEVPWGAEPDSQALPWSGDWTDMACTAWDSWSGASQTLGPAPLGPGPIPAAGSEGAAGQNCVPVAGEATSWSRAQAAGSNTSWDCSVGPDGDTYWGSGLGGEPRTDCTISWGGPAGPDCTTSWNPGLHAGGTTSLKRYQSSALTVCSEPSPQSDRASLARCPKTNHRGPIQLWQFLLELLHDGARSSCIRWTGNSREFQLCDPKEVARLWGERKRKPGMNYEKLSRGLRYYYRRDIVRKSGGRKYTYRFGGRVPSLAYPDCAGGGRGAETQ
The settings on record: protein: recombinant; tags: N-terminal GST; dsDNA, one strand shown. A digest of the protocol:
as §1

Another assay addresses CRX (Homo sapiens, UniProt O43186 1-299). The settings on record: protein: recombinant; tags: N-terminal GST; dsDNA, one strand shown. In outline: as §1
The target of a further assay is ETV1 (Homo sapiens, UniProt P50549 1-477). The settings on record: protein: recombinant; tags: N-terminal GST; dsDNA, one strand shown. In outline:
as §1

Sequence of HSF1 (Q00613 whole entry): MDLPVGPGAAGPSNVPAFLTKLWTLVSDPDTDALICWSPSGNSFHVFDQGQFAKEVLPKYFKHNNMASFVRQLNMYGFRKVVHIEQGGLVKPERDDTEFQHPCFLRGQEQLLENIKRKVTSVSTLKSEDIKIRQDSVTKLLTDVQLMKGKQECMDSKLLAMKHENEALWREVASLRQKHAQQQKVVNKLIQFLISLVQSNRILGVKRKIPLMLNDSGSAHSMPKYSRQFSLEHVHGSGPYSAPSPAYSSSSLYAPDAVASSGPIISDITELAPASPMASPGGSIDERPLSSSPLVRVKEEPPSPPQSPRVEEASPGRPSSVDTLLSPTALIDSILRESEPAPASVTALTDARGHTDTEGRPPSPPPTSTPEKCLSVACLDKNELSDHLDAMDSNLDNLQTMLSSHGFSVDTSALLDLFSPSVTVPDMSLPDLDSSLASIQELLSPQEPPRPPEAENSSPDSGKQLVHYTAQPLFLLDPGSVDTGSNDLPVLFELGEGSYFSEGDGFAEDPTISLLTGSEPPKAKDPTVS
Sequence of SPIB (Q01892 whole entry): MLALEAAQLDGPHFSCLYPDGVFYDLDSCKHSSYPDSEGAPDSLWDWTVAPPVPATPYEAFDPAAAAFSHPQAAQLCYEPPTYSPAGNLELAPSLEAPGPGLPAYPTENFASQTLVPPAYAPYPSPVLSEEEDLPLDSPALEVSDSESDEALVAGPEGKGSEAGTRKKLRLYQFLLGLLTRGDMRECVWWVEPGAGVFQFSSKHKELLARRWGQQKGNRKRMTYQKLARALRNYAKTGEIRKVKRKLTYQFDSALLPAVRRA
Sequence of ELF4 (Q99607 whole entry): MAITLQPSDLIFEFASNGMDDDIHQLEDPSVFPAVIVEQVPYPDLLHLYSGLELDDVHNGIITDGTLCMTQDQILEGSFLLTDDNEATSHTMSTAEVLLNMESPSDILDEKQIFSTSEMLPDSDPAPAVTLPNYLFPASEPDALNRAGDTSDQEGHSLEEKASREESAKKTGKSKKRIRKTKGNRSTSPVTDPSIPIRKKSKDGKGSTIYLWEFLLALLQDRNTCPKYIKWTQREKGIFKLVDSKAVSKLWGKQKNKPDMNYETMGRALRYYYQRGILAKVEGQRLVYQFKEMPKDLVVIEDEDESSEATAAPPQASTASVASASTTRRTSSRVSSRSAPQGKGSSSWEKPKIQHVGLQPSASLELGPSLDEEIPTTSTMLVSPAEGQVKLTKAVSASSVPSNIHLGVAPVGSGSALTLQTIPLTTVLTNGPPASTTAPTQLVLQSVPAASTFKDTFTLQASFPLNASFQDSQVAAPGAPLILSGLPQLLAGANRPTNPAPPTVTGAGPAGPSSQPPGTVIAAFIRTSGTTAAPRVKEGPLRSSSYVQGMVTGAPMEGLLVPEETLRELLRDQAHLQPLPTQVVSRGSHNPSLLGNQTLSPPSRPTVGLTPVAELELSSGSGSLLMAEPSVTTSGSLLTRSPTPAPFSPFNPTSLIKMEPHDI
Sequence of ETV1 (P50549 whole entry): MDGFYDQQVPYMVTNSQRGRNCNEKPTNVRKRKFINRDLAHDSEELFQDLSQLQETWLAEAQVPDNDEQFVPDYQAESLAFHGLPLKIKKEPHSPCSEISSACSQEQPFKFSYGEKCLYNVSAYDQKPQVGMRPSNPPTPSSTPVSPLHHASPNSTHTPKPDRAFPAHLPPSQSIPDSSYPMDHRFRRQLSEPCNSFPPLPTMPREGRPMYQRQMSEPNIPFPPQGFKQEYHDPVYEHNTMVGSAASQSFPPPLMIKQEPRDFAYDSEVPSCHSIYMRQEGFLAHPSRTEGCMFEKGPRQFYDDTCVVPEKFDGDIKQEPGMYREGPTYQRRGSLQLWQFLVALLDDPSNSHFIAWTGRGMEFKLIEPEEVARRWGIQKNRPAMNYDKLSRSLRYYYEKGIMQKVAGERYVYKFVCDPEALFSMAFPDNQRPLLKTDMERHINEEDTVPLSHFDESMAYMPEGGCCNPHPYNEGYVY
Sequence of ETV5 (P41161 whole entry): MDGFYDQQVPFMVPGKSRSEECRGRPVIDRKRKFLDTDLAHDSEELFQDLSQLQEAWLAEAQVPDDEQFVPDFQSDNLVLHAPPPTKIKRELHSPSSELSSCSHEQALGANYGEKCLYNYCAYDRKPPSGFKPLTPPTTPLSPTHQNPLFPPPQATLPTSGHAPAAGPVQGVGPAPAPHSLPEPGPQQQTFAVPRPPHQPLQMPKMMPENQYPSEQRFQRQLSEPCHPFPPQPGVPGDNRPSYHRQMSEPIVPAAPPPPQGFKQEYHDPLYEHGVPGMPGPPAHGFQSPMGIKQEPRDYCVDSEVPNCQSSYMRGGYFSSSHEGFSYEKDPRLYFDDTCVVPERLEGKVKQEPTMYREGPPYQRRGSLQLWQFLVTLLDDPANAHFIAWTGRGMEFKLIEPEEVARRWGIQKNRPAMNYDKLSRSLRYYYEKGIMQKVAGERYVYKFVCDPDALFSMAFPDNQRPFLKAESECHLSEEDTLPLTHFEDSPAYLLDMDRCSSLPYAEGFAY
Sequence of CRX (O43186 whole entry): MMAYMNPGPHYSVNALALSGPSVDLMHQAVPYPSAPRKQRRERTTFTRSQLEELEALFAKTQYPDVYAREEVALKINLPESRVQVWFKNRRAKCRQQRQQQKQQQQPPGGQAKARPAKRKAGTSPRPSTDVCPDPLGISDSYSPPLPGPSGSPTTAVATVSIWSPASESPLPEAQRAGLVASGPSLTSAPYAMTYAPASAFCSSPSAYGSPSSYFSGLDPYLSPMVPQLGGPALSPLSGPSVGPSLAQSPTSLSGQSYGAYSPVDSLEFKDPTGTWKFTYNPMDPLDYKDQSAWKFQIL
Sequence of ELF1 (P32519 whole entry): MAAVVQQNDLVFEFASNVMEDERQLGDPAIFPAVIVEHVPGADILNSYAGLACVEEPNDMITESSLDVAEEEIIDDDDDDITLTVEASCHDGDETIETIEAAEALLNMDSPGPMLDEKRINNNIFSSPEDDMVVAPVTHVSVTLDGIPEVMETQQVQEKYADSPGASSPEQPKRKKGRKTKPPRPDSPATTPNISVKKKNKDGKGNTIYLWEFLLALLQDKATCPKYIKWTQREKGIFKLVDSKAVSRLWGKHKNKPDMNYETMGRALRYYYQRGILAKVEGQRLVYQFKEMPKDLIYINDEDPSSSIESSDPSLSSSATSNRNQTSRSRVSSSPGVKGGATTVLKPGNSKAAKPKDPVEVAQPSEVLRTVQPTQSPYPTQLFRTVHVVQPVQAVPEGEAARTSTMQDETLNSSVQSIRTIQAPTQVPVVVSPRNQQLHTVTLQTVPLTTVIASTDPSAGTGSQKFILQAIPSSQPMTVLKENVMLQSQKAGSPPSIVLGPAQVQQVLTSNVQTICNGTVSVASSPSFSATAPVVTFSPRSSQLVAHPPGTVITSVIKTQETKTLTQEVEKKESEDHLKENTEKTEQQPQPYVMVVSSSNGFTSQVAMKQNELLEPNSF

Turning to TTAGCG, the binding signal was 1.05 fold enrichment (6-mer frequency, TF over GST control) with FLI1; 1.04 fold enrichment (6-mer frequency, TF over GST control) with ELK1; 1.03 fold enrichment (6-mer frequency, TF over GST control) with GABPA; 1.05 fold enrichment (6-mer frequency, TF over GST control) with ERG; 1.09 fold enrichment (6-mer frequency, TF over GST control) with ELF1; 1.06 fold enrichment (6-mer frequency, TF over GST control) with EHF. In addition, the binding signal in the assay with SPI1 is 1 fold enrichment (6-mer frequency, TF over GST control); with SPIB it was 1.13 fold enrichment (6-mer frequency, TF over GST control); with ETV5 it was 1 fold enrichment (6-mer frequency, TF over GST control); with HSF1, 1.49 fold enrichment (6-mer frequency, TF over GST control); in the assay with SPIC, 1.03 fold enrichment (6-mer frequency, TF over GST control); in the assay with ELF4, 1.14 fold enrichment (6-mer frequency, TF over GST control). The binding signal was 1.05 fold enrichment (6-mer frequency, TF over GST control) with ELK4; 1.14 fold enrichment (6-mer frequency, TF over GST control) with ETV2; 2.24 fold enrichment (6-mer frequency, TF over GST control) in the assay with CRX; 1.07 fold enrichment (6-mer frequency, TF over GST control) with ETV1.
